MPTP block: inhibitors of mitochondrial permeability transition pore. isolated mouse mitochondria, Ca2+ swelling absorbance, 30 min. inhibition, % at 10 µM. 360,000 compounds, 1.4% hits. AID 602449;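 active = inhibition of 50% or more, scaled per plate between neutral and stimulator controls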;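 note: 0% = DMSO wells given calcium and 100% = 1 mM EGTA wells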
DSG3 Ab inh: blocks pemphigus antibody binding to human desmoglein-3; 310,000 compounds, 0.48% hits; DSG3-coupled beads, scFv-anti-DSG3-GFP binding, flow cytometry; active compounds read low; AID 588358; binding (percent of control), % at 10 µM; P32926;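 active = binding more than 3 SD below its plate's average and above zero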;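 note: hits lower antibody fragment binding to DSG3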
rCAG binder: r(CAG) repeat RNA binding; TO-PRO-1 dye displacement fluorescence; inhibition, % at 3 µM; 370,000 compounds, 1.3% hits; AID 651821;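 active = inhibition above the plate cutoff, the mean of all test compounds on that plate plus 3 SD, cut at about 35% in these data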;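 note: 0% = DMSO alone and 100% = 100 µM mitoxantrone as full dye displacement; higher means more dye released from RNA so lower well fluorescence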
KLK7 zymogen act: activates the human kallikrein-7 zymogen. P49862. purified proKLK7, EDANS-DABCYL substrate fluorescence; 100% is mature enzyme control, 0% vehicle. activation, % at 7 µM. 370,000 compounds, 0.9% hits. AID 652039;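 active = activation above the mean of all tested compounds plus 3 SD, computed per campaign excluding outliers beyond control limits, cut at about 13% in these data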
ADAM17 inh: ADAM17 inhibition, QFRET primary screen. 370,000 compounds, 0.83% hits. AID 720648. P78536. inhibition, % at 6.95 µM. recombinant ADAM17, EDANS/DABCYL FRET peptide cleavage;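 active = inhibition above the mean of compounds lying between control limits plus 3 SD, set per campaign, cut at about 8.5% in these data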;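 note: 0% = DMSO-only wells as the low control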
ADAM10 inh: inhibitors of human ADAM10; O14672; recombinant ADAM10, EDANS/DABCYL FRET peptide cleavage, 3 h; inhibition, % at 7 µM; 370,000 compounds, 0.62% hits; AID 720582;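 active = inhibition above a per-campaign cutoff equal to the mean of compounds falling between control-based bounds plus 3 SD, cut at about 20% in these data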;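 note: 0% = DMSO wells while the 100% control is not disclosed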
Target sequence (O14672 214-748 limits assumed): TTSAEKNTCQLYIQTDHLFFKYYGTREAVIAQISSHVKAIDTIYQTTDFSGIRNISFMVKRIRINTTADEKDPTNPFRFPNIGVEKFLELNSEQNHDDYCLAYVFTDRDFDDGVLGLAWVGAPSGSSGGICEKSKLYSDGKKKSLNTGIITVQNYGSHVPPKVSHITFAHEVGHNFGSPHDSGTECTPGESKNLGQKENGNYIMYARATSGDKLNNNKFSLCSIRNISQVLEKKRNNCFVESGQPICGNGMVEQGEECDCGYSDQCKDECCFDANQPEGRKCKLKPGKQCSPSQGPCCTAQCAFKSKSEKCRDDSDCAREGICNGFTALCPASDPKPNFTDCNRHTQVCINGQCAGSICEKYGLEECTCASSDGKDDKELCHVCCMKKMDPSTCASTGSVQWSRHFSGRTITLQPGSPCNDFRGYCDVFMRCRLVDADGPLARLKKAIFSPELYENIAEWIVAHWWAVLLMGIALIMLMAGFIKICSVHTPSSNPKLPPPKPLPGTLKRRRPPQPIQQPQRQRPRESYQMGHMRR
ADAM10 confirm: confirmation of inhibitors of human ADAM10; shares compounds with ADAM10 inh; ADAM10 QFRET peptide cleavage, EDANS fluorescence; inhibition, % at 6.95 µM; 2,100 compounds, 1% hits; AID 743208;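 active = inhibition above about 20% chosen separately for each screening run, limit read from the data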;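 note: 0% = DMSO wells and 100% = marimastat wells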
ADAM17 ctr: inhibits human ADAM17 in ADAM10 exosite counter-screen | ADAM17 QFRET peptide cleavage, EDANS fluorescence | 2,100 compounds, 0.5% hits | shares compounds with ADAM10 inh | AID 743214 | inhibition, % at 6.95 µM;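 active = mean triplicate inhibition above the solvent-only control wells' mean plus 3 SD, cut at about 12% in these data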;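 note: 0% = DMSO wells and 100% = marimastat wells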
ADAM10 counter: counter-screen for ADAM17 exosite inhibitors: inhibitors of human ADAM10 | AID 743256 | shares compounds with ADAM17 inh | inhibition, % at 6.95 µM | 2,900 compounds, 47% hits | recombinant ADAM10, EDANS/DABCYL FRET peptide cleavage, 3 h;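 active = mean inhibition over the triplicate runs exceeds the activity threshold set in the earlier primary screen, cut at about 20% in these data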;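 note: 0% = DMSO wells and 100% = marimastat wells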
ADAM17 confirm: human ADAM17 inhibition, confirmation; shares compounds with ADAM17 inh; recombinant ADAM17, EDANS/DABCYL QFRET peptide cleavage; inhibition, % at 6.95 µM; 2,900 compounds, 65% hits; AID 743257;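 active = mean inhibition across replicates above the hit cutoff set in the primary screen, cut at about 8.5% in these data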;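 note: 0% = DMSO wells and 100% = marimastat wells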
The depositor's hits bear a star; ? = inconclusive; / = no result given. This is a sample that favours compounds with a hit; in the whole collection about 4.7% have one here.

SMILES	MPTP block	DSG3 Ab inh	rCAG binder	KLK7 zymogen act	ADAM17 inh	ADAM10 inh	ADAM10 confirm	ADAM17 ctr	ADAM10 counter	ADAM17 confirm
CCOc1ccccc1C(=O)NCC(=O)NCCc1ccc(S(N)(=O)=O)cc1	-2.1	/	3.5	0.3	1.6	17.2	/	/	/	/
OC(c1ccc(F)c(F)c1)c1nc(-c2cnc3ccccc3c2)cs1 (stereo not given)	0.7	/	6.3	-0.3	-2.2	-34.9	/	/	/	/
C=C(C)COc1ccc(-c2n[nH]c(C)c2-c2ccc(OC)cc2)c(O)c1	-2.0	101.0	8.0	0.6	13.5*	31.0*	13.0	4.1	34.1*	17.0*
OC(c1ccc(Cl)c(Cl)c1)c1ncc(-c2ccc(C(F)(F)F)cc2)[nH]1 (stereo not given)	28.8	/	2.6	0.0	9.0*	26.3*	7.6	1.8	29.6*	14.7*
O=C(c1ccc(Br)cc1)N1CCC2(CC1)NCCc1[nH]cnc12	-1.0	99.4	4.7	0.1	-7.9	-4.1	/	/	/	/
COc1ccc(NC(=O)Nc2ccc3c(c2)C(=O)N([C@@H](C)CO)C[C@@H](C)[C@@H](CN(C)S(=O)(=O)c2cccs2)O3)cc1	0.8	104.1	12.4	0.8	8.8*	20.6*	-0.1	0.4	19.5	12.0*
FC(F)(F)c1ccccc1Cc1c(-c2cccc(Br)c2)nc2ccc(Br)cn12	3.3	/	19.2	0.2	1.3	9.3	/	/	/	/
CCC(C)Cn1cnc2c(SCc3ccccn3)nc(N)nc21 (stereo not given)	-1.0	109.2	2.1	0.3	-1.6	-0.3	/	/	/	/
O=C(C[C@H]1CC[C@@H]2[C@H](COC[C@H](O)CN2Cc2cccc(F)c2)O1)NCc1cccc(F)c1	-1.8	/	0.3	0.2	-2.2	-3.3	/	/	/	/
NC(=O)[C@H]1CC2(CC(c3cccc(NC(=O)CC(c4ccccc4)c4ccccc4)c3)=NO2)CN1C(=O)CC(c1ccccc1)c1ccccc1 (stereo not given in full)	0.8	99.8	14.4	0.2	16.3*	31.1*	13.2	4.3	33.0*	18.6*
N#Cc1c(N)n(-c2ccc(N)cc2)c2nc3ccccc3nc12	1.7	/	1.6	0.1	-3.3	-10.6	/	/	/	/
Cc1oc2cc3oc(=O)c(CCC(=O)N4CCC(C(=O)O)(c5ccccc5)CC4)c(C)c3cc2c1C	0.6	/	2.6	-1.0	-18.7	-79.6	/	/	/	/
CCCCc1ccc(NC(=O)CN(C)CC(=O)Nc2ccccc2Cl)cc1	1.4	96.4	1.3	0.1	16.4*	33.9*	2.0	0.9	20.5*	9.6*
CC(=Cc1ccccc1)C=C1SC(=S)N(CCCC(=O)Nc2ccc(C(=O)O)cc2)C1=O	-0.9	/	25.0	-0.6	-6.8	-11.2	/	/	/	/
C[C@H]1CN([C@@H](C)CO)C(=O)CCCn2nncc2CO[C@@H]1CN(C)C(=O)Nc1ccccc1F	/	/	2.3	-0.2	-2.5	-8.9	/	/	/	/
O=C(Nc1ccccc1)c1cc(C2CCCCN2S(=O)(=O)Cc2cccc(C(F)(F)F)c2)on1 (stereo not given)	4.6	/	5.4	1.3	17.3*	29.5*	1.9	1.2	25.7*	11.5*
CCc1nc(N2CCN(C(=S)NCCCOC)CC2)c2c3c(sc2n1)CCCC3	2.1	105.4	-3.0	0.7	14.0*	20.2*	4.0	1.8	13.4	7.5
C#CCN(C[C@@H]1[C@@H](OC(=O)NC2CCCC2)[C@@H](OC(=O)NC2CCCC2)CN(C(=O)OC(C)C)N1C(=O)OC(C)C)S(=O)(=O)c1ccc(C)cc1	-0.6	?	8.0	-0.6	15.1*	32.5*	5.5	2.7	54.1*	21.2*
O=C(O)CC1(CC(=O)NCc2ccncc2)CCCCC1	1.3	109.1	-1.8	0.1	-7.7	-4.3	/	/	/	/

Compound activity (PubChem BioAssay)
